# Measured values from the supplement of paper PMC11732987, “Enantioselective OTUD7B fragment discovery through chemoproteomics screening and high-throughput optimisation” (Communications Chemistry, 2025).
# Values without a mark were called inactive.
# What was measured:
# Experiment in all cases: log2 ratio of Biotin-Ahx-Ub-VS probe labelling (fragment/DMSO); higher = less target engagement (more negative = stronger competition), active = hit call of the paper (q ≤ 0.05, log2 ratio ≤ -1)
# Details in all cases: compound concentration: 200 uM; treatment time: 3 h
# [1] = molecular target: T1, USP19 (UniProt O94966)
# T1 sequence (whole entry): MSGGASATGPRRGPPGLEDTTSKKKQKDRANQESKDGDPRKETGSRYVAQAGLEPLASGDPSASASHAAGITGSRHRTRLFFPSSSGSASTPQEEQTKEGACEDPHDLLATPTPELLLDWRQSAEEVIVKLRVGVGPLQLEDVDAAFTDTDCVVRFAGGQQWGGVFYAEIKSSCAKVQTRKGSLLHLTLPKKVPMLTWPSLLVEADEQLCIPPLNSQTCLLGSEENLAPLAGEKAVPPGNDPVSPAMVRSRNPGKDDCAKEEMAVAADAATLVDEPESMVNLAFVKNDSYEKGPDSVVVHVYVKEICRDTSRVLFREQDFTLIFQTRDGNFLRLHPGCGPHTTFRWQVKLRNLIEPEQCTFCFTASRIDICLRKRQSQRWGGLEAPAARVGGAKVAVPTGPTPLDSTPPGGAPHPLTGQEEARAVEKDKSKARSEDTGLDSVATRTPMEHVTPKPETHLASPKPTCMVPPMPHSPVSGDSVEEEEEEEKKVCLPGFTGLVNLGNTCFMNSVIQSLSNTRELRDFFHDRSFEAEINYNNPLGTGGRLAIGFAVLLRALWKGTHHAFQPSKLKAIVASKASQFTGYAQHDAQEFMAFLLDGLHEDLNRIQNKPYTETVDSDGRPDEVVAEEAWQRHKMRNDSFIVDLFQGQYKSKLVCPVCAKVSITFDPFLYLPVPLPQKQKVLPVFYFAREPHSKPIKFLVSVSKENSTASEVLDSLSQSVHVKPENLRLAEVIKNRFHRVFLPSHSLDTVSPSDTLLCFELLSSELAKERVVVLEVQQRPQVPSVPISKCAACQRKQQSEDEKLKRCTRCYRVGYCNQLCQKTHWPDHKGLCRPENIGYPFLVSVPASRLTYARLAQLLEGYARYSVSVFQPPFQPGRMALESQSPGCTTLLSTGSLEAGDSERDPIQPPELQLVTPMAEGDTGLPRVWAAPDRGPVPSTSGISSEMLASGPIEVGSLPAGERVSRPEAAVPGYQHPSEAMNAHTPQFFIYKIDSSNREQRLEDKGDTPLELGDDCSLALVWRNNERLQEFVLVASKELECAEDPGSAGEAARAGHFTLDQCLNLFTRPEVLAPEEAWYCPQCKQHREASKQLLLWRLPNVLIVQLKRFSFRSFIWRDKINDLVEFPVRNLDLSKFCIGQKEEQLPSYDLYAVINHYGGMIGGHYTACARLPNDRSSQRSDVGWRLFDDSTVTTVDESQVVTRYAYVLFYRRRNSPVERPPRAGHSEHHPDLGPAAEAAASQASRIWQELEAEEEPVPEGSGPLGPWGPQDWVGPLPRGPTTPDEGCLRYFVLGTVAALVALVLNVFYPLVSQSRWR
# In short: (§1)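 HEK293T lysate (495 µg per sample, in Tris/CHAPS/IGEPAL buffer with protease inhibitors) was exposed in triplicate for 3 h to fragment at 200 µM or to vehicle, then to Biotin-Ahx-Ub-VS at 0.5 µM final for 1 h. Labelled DUBs were enriched on NeutrAvidin, digested with LysC and trypsin, and analysed by diaPASEF LC-MS/MS. Spectronaut label-free quantities were normalised to the global median, and values are average log2 ratios of fragment over vehicle from an unpaired t-test. Only proteins with ≥2 unique peptides were used.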
# [2] = molecular target: T2, USP22 (UniProt Q9UPT9)
# T2 sequence (whole entry): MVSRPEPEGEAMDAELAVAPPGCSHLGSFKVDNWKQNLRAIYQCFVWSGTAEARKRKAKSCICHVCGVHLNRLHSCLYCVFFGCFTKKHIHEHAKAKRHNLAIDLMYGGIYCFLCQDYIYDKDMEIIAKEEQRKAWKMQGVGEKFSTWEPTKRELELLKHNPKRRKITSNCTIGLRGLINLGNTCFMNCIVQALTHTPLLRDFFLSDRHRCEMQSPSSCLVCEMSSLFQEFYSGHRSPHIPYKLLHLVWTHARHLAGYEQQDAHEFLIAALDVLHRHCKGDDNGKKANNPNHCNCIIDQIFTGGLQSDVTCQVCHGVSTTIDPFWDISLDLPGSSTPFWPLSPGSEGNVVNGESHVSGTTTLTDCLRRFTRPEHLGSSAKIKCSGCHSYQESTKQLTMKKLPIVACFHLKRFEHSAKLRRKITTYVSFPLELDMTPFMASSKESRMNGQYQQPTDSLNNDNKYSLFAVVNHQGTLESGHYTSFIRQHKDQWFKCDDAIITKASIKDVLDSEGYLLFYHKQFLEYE
# In short: as §1
# [3] = molecular target: USP24 (UniProt Q9UPU5)
# In short: as §1
# [4] = molecular target: T3, USP25 (UniProt Q9UHP3)
# T3 sequence (whole entry): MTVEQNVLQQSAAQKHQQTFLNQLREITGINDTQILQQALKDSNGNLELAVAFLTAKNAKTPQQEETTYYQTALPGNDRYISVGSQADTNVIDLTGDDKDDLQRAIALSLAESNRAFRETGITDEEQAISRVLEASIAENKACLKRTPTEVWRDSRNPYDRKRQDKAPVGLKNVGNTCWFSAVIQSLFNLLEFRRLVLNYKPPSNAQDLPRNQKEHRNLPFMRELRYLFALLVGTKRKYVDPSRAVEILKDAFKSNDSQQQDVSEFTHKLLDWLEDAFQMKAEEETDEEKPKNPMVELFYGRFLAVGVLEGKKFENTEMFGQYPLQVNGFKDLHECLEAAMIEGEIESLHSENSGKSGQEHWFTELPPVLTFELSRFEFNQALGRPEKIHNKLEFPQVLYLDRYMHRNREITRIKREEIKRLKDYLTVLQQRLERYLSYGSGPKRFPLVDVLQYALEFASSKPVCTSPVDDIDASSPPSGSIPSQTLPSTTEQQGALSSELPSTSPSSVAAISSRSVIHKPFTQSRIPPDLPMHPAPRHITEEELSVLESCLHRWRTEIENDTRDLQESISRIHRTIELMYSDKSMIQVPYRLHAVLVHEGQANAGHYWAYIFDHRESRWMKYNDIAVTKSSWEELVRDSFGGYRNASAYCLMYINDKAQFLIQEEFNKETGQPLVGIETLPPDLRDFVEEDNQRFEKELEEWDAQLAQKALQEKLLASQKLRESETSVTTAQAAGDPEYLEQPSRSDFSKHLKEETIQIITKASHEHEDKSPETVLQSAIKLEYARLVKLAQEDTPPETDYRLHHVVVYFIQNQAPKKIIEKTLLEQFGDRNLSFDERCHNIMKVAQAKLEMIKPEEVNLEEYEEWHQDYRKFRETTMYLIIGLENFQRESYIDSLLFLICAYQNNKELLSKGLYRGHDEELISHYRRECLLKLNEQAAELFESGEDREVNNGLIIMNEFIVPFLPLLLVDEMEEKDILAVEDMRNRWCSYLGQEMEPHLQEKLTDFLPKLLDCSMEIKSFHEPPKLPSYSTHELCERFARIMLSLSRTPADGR
# In short: as §1
# [5] = molecular target: T4, USP28 (UniProt Q96RU2)
# T4 sequence (whole entry): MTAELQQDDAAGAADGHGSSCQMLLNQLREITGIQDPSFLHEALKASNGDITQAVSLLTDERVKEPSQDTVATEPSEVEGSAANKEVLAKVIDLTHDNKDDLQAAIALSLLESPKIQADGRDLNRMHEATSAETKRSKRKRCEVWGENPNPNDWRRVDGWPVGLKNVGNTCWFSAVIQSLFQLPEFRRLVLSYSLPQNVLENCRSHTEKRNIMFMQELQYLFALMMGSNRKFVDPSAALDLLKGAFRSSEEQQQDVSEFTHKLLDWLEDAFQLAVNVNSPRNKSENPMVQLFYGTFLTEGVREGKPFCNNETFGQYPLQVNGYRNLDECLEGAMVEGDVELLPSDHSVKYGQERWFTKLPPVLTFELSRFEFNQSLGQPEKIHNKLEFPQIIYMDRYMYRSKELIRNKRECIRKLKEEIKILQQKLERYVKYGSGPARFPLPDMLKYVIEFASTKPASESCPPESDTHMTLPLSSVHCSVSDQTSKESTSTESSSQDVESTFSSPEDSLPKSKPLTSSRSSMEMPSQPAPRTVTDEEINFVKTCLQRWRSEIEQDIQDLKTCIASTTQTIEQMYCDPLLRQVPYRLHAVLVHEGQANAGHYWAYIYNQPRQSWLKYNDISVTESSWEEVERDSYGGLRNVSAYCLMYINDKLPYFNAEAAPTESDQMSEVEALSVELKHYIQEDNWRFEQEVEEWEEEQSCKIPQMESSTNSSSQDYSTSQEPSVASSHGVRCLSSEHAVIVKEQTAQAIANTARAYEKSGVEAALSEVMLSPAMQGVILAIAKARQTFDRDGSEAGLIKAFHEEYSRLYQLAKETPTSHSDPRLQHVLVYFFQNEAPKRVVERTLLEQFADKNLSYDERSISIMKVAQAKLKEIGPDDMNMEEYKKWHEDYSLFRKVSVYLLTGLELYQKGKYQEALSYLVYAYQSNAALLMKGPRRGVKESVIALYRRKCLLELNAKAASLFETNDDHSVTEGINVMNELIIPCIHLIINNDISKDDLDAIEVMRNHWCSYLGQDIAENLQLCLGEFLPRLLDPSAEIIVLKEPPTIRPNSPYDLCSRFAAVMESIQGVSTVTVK
# In short: as §1
# USP24, sequence (Q9UPU5 whole entry): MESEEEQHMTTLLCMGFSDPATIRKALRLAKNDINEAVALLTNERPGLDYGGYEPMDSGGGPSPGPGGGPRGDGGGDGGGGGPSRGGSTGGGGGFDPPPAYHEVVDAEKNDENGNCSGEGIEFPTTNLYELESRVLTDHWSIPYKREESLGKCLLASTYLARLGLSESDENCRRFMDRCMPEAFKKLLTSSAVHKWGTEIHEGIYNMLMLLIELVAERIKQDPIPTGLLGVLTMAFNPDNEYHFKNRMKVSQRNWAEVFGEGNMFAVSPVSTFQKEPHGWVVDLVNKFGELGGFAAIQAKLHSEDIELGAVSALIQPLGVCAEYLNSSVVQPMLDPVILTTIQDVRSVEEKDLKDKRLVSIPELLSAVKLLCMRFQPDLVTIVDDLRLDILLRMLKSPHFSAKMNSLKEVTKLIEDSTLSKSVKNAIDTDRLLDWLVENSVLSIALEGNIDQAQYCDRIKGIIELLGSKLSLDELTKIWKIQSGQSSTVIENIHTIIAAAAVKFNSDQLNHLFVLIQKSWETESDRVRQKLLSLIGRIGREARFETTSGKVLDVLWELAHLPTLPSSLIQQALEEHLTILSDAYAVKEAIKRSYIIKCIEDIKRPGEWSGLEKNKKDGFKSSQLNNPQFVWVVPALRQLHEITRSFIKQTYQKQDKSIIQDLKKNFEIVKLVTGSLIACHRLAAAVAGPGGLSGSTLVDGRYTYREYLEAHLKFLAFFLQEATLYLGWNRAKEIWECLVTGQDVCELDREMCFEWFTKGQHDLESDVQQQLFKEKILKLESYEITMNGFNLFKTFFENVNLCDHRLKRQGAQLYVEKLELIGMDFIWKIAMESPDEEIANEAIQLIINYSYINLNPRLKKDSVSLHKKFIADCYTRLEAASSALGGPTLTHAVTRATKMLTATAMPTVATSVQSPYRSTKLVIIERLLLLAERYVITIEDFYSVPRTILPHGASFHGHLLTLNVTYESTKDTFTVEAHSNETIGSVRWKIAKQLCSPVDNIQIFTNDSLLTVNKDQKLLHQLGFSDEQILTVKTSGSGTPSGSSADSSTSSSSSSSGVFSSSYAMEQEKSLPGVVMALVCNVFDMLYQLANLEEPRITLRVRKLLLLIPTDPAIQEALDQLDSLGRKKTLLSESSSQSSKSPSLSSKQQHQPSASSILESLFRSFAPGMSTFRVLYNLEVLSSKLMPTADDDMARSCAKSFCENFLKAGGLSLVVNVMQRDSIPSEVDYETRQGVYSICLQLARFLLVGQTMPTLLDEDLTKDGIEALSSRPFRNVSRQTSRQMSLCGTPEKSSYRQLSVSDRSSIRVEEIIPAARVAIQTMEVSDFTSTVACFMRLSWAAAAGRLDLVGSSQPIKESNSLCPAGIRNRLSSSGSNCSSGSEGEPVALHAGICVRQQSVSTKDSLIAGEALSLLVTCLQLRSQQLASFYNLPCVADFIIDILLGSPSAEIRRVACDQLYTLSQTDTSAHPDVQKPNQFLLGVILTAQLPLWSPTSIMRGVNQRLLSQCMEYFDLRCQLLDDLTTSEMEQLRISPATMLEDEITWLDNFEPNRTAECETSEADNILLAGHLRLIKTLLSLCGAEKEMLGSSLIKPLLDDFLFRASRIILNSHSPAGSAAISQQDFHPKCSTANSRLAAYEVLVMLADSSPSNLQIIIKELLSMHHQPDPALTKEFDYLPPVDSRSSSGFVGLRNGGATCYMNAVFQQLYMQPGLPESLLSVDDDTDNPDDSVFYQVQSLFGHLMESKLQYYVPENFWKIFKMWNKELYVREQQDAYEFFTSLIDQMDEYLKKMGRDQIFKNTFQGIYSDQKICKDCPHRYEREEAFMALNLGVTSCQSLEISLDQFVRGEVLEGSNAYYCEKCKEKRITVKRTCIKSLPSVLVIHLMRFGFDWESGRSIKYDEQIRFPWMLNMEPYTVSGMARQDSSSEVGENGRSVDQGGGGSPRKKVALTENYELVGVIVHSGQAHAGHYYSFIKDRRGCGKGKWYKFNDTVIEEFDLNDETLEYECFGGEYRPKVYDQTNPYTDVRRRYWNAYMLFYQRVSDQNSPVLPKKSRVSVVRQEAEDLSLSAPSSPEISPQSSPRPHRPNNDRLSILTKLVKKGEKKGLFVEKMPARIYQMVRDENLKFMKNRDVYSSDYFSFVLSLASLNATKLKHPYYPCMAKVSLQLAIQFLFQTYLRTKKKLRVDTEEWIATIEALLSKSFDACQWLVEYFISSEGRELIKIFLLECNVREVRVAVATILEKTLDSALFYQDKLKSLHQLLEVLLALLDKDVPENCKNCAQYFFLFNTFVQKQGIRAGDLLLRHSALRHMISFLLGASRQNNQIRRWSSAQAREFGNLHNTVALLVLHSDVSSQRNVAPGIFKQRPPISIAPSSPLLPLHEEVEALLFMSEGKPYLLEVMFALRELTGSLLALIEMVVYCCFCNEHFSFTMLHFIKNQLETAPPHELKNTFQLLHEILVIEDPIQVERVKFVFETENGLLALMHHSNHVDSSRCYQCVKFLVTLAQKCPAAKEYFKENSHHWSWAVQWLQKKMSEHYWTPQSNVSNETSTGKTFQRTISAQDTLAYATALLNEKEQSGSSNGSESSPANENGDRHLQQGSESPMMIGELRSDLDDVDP
smiles,measurement,setting,value
CN1C(=O)c2ccc(NC(=O)CCl)cc2C1=O,log2 ratio of Biotin-Ahx-Ub-VS probe labelling,[1],-0.358
same,log2 ratio of Biotin-Ahx-Ub-VS probe labelling,[2],0.0519
same,log2 ratio of Biotin-Ahx-Ub-VS probe labelling,[3],-0.467
same,log2 ratio of Biotin-Ahx-Ub-VS probe labelling,[4],-1.54 (active)
same,log2 ratio of Biotin-Ahx-Ub-VS probe labelling,[5],-1.5 (active)
